For 8 compounds, outcome, Potency and max activation results are on record in PubChem BioAssay (Tox21).

The target in assay [1] is Thyrotropin receptor (Homo sapiens) (UniProt P16473). As to the kind of experiment: qHTS assay to identify small molecule antagonists of the thyroid stimulating hormone receptor (TSHR) signaling pathway (AID 1259385; calls by dose curve; further: nearly all actives have a fitted effect of over 20% in size). In outline: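 Antagonist mode: compound-treated TSHR-expressing HEK293 cells were stimulated with 1.5 ng/mL TSH (final) in presence of Ro20-1724 for 30 min at RT. HTRF cAMP detection after 1 h; each compound tested at 15 concentrations, triplicate.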
Thyrotropin receptor (Homo sapiens), sequence (P16473 whole entry, looked up): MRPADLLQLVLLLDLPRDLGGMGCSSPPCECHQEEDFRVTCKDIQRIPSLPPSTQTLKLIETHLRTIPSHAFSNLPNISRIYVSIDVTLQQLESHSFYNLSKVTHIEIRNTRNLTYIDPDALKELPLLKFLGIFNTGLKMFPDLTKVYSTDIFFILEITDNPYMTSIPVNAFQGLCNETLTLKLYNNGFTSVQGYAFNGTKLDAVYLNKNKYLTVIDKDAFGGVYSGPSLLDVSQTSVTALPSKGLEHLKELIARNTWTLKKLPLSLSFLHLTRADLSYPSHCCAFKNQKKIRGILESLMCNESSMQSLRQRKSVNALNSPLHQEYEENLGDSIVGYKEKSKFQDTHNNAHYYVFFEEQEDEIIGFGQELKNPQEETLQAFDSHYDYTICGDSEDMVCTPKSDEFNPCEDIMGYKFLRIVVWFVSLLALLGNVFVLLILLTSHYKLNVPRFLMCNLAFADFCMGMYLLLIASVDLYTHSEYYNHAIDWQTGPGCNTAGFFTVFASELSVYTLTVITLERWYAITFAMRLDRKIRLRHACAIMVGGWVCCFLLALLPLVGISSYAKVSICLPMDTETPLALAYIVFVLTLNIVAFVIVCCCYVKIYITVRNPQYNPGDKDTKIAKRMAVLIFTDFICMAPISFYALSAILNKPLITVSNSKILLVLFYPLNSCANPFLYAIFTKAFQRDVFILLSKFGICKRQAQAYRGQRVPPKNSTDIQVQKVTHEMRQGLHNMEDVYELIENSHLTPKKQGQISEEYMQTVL
For orientation: Quantitative high-throughput screening tests each substance at several concentrations.

Assay [2] can be described thus: qHTS assay to identify small molecule agonists of the estrogen receptor alpha (ER-alpha) signaling pathway in the presence of an antagonist - cell viability counter screen (AID 1259386).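 Further: cells exposed to compounds for 22 h at 37 °C before the viability read; nearly all actives have a fitted effect of over 30% in size.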 Further: potency means the concentration at half of the fitted maximal effect. In outline: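 In this counter screen, compound effects on VM7Luc4E2 viability were tested in the presence of the antagonist ICI-182,780 at 10.0nM final. Compounds were dosed at 15 concentrations, exposure lasted 22hr, and the CellTiter-Fluor signal was read.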

Assay [3] addresses Progesterone receptor (Homo sapiens) (UniProt P06401). As to the kind of experiment: qHTS assay to identify small molecule agonists of the progesterone receptor (PR) signaling pathway (AID 1346784; calls by dose curve; further: nearly all actives have a fitted effect of over 30% in size). In outline:
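HEK 293T PR-UAS-bla reporter cells, 2% charcoal-stripped FBS; 6 hr settle at 37C/5% CO2, compound (DMSO) 16 hr, LiveBLAzer B/G FRET substrate 2 hr RT, fluorescence intensity read.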

The target is the same in assay [4]. As to the kind of experiment: qHTS assay to identify small molecule antagonists of the progesterone receptor (PR) signaling pathway (AID 1346795; active means well fitted inhibition curve with a large enough effect in the signal ratio in the repeat runs, not every such curve was filed as active; the % refers to the signal ratio). In outline:
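Beta-lactamase reporter, HEK293T PR-UAS-bla line; 2% charcoal-stripped FBS; 6 hr pre-incubation, 37C/5% CO2. Compound + R5020 1 nM final, 16 hr. LiveBLAzer B/G FRET substrate, 2 hr RT; fluorescence intensity read.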

Assay [5] in a line: qHTS assay to identify small molecule antagonists of the progesterone receptor (PR) signaling pathway - cell viability counter screen (AID 1346798). Further: series mostly up to about 92 µM; nearly all actives have a fitted effect of over 50% in size. The essentials: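 Luminescence readout (CellTiter-Glo, 30 min, RT) of viability in PR-UAS-bla HEK293T cells exposed to compound and R5020 agonist for 16 hr at 37C, 5% CO2; run in the same wells as the beta-lactamase reporter read.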

The nature of assay [6]: qHTS assay to identify small molecule agonists of the progesterone receptor (PR) signaling pathway - cell viability counter screen (AID 1346799; calls by dose curve; further: nearly all actives have a fitted effect of over 45% in size). The essentials:
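HEK293T PR-UAS-bla, 3,000 cells/well, 2% charcoal-stripped FBS; 6 h settle, compound 16 h at 37C/5% CO2; LiveBLAzer 2 h RT, then CellTiter-Glo 30 min RT, luminescence read.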

Assay [7] is described as follows: qHTS assay to identify small molecule antagonists of the TGF-beta/Smad signaling pathway - cell viability counter screen (AID 1346824). Further: nearly all actives have a fitted effect of over 50% in size. The essentials: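 Cytotoxicity counter-screen run in the same wells as the beta-lactamase Smad reporter read: CellTiter-Glo luminescence after 30 min at room temperature. HEK 293T SBE-bla cells had 5 hr compound exposure at 37 C with TGF-beta1 (0.25 ng/mL stock).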

Assay [8] is described as follows: qHTS assay to identify small molecule agonists of the TGF-beta/Smad signaling pathway (AID 1346859; active means well fitted activation curve with a large enough effect in the signal ratio in the repeat runs, not every such curve was filed as active; the % refers to the signal ratio; further: series mostly up to about 77 µM). In outline:
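Read-out: fluorescence at 460 and 530 nm (405 nm excitation) after a 2 hr room-temperature incubation with beta-lactamase FRET substrate. SBE-bla HEK 293T cells had been treated with test compounds for 5 hr at 37 C.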

For assay [9], the target named is Thyrotropin-releasing hormone receptor (Homo sapiens) (UniProt P34981). Kind of assay: qHTS assay to identify small molecule antagonists of the thyrotropin-releasing hormone receptor (TRHR) signaling pathway (AID 1346877; active means well fitted inhibition curve with a large enough effect in the repeat runs, not every such curve was filed as active; further: series mostly up to about 51 µM). In outline:
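Kinetic fluorescence (3 min, 1 s resolution) following stimulation with TRH at 1 nM final; HEK293 cells bearing human TRHR; 5 min compound preincubation at RT; concentration-response over 15 points, triplicates.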

Assay [10] has the same target. Kind of assay: qHTS assay to identify small molecule agonists of the thyrotropin-releasing hormone receptor (TRHR) signaling pathway (AID 1346891; calls by dose curve;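 further: HEK293 cells expressing TRHR with calcium dye readout; series mostly up to about 58 µM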). The essentials: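 HEK293/TRHR cells, 1500 per well, 18 h 37 °C; Ca dye 2 h 37 °C; pin-tool compound addition (agonist mode); kinetic fluorescence 3 min, 1 s reads; 15 concentrations, triplicate.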
The nature of assay [11]: Caspase-3/7 induction in HepG2 cells by small molecules, qHTS assay (AID 1346978). Further: nearly all actives have a fitted effect of over 15% in size. The essentials:
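Caspase-3/7 induction was measured by Caspase-Glo 3/7 luminescence (30 min, room temperature) after a 17 hr compound exposure of wild-type HepG2 cells seeded at 2,000 per well and pre-incubated 5 hr.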

Assay [12] is described as follows: Caspase-3/7 induction in CHO-K1 cells by small molecules, qHTS cell viability counter screen (AID 1346979). Further: nearly all actives have a fitted effect of over 35% in size. Further: potency means the concentration at half of the fitted maximal effect. The essentials: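 CHO-K1 wt, 1,500 cells/well; 5hr pre-incubation 37C/5% CO2; compound pin transfer (DMSO); 16hr exposure; CellTiter-Fluor added, 1hr, fluorescence read.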
Assay [13] is described as follows: Caspase-3/7 induction in HepG2 cells by small molecules, qHTS cell viability counter screen (AID 1346981). Further: nearly all actives have a fitted effect of over 30% in size. Further: potency means the concentration at half of the fitted maximal effect. In outline: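 In this quantitative HTS counter screen, compounds delivered in DMSO were left on unmodified HepG2 cells for 16 hr at 37 C. Viability was then determined fluorometrically with CellTiter-Fluor, in parallel with caspase-3/7 induction in the same wells.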

In assay [14] the target is Nuclear receptor subfamily 1 group I member 2 (Homo sapiens) (UniProt O75469). Kind of assay: Human pregnane X receptor (PXR) small molecule agonists, qHTS assay (AID 1346982). Further: nearly all actives have a fitted effect of over 35% in size. Further: potency means the concentration at half of the fitted maximal effect. The essentials:
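Reporter HepG2 cells expressing PXR-Luc are cultured in charcoal-stripped FBS (5%), treated with compounds for 24 hr at 37 C, and assayed by ONE-Glo luminescence after 30 min at room temperature.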

Assay [15] addresses Nuclear receptor subfamily 1 group I member 2 (Rattus norvegicus) (UniProt Q9R1A7). As to the kind of experiment: Rat pregnane X receptor (rPXR) activation by small molecules, qHTS assay (AID 1346983). Further: nearly all actives have a fitted effect of over 20% in size. The conditions noted are these: rPXR luciferase reporter cells, One-Glo luminescence, 24 h; max activation: stronger effect = higher value. In outline:
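Luminescent readout (One-Glo luciferase, 30 min room temperature) followed 24 hr compound treatment at 37 C of rPXR cells plated 2,000 per well and preincubated 5hr; qHTS format with compounds delivered in DMSO.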

The target in assay [16] is Nuclear receptor subfamily 1 group I member 2 (Homo sapiens) (UniProt O75469). Kind of assay: CYP3A4 induction through human pregnane X receptor (PXR) by small molecules, qHTS assay (AID 1346984). Further: nearly all actives have a fitted effect of over 40% in size. Further: potency means the concentration at half of the fitted maximal effect. In outline: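 Induction measured in HepG2-based DPX-2 cells co-expressing human PXR and a CYP3A4 promoter-driven luciferase. After a 24-hour compound exposure, cells received CYP3A4 luciferin substrate at 3uM final for 3 hours, and light output was then recorded.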
Nuclear receptor subfamily 1 group I member 2 (Homo sapiens), sequence (O75469 whole entry, looked up): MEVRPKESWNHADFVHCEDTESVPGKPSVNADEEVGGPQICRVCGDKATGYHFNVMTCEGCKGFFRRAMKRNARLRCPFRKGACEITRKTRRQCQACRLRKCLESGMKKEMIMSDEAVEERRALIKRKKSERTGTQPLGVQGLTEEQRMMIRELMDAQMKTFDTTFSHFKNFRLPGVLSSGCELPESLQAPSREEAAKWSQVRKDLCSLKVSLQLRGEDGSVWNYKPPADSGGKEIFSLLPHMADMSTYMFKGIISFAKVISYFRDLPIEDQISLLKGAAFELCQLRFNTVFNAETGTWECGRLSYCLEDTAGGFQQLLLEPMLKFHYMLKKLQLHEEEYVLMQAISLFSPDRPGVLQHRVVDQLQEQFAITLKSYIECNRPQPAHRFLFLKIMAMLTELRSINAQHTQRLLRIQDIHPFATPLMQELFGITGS

Assay [17] is described as follows: qHTS assay to identify small molecule agonists of the TGF-beta/Smad signaling pathway - cell viability counter screen (AID 1346829). Further: top concentration of the series differs between compounds; nearly all actives have a fitted effect of over 45% in size. In outline: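 SBE-bla HEK 293T cells plated overnight, compound exposure 5 hr at 37 C. Viability read in the same wells by CellTiter-Glo luminescence after 30 min at room temperature, following the beta-lactamase read.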
Assay [18] can be described thus: Caspase-3/7 induction in CHO-K1 cells by small molecules, qHTS assay (AID 1346980). Further: nearly all actives have a fitted effect of over 15% in size. In outline:
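Luminescent Caspase-Glo 3/7 read (30min, room temperature) quantified apoptosis induction. Cells were wild-type CHO-K1, treated with compound for 17hr at 37 C and 5% CO2.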

A short description of assay [19]: Human pregnane X receptor (PXR) small molecule agonists, qHTS cell viability counter screen (AID 1346977). Further: nearly all actives have a fitted effect of over 50% in size. The essentials:
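Fluorescence read-out (CellTiter-Fluor) of viability in PXR-Luc HepG2 cells, multiplexed with the luciferase agonist read. Compounds in DMSO added after 5hr plating; 24hr total exposure at 37C, 5% CO2.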

Assay [20] concerns the target Nuclear receptor subfamily 1 group I member 2 (Homo sapiens) (UniProt O75469). Kind of assay: Human pregnane X receptor (PXR) activation by small molecules, qHTS assay (AID 1346985). Further: nearly all actives have a fitted effect of over 40% in size. The essentials:
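DPX-2 cells (HepG2 co-transfected with a PXR response element and a CYP3A4-promoter luciferase construct) were seeded at 2,000 per well, rested 5 hr at 37C, then exposed to DMSO-dissolved compounds for 24 hr. Activation was read as luciferase luminescence.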

“And” between values parts separate entries of the source, which are not always exact repeats. Equal entries are not always repeated. Inconclusive results are not listed. Some structures have more than one record in an assay (separate samples or runs), and their calls can disagree. The source made the active and inactive calls. Unless noted, the call rests on the fitted dose curve; in most records, active means well fitted curve in the direction sought with a large enough effect in the repeat runs; inconclusive means weak or mixed curves; inactive means no such curve, though single readings can be large; an effect the other way counts as inactive or inconclusive.
On the % scale 0 is the no-effect control and ±100 the full control effect.

Progesterone receptor (Homo sapiens), sequence (P06401 whole entry, looked up): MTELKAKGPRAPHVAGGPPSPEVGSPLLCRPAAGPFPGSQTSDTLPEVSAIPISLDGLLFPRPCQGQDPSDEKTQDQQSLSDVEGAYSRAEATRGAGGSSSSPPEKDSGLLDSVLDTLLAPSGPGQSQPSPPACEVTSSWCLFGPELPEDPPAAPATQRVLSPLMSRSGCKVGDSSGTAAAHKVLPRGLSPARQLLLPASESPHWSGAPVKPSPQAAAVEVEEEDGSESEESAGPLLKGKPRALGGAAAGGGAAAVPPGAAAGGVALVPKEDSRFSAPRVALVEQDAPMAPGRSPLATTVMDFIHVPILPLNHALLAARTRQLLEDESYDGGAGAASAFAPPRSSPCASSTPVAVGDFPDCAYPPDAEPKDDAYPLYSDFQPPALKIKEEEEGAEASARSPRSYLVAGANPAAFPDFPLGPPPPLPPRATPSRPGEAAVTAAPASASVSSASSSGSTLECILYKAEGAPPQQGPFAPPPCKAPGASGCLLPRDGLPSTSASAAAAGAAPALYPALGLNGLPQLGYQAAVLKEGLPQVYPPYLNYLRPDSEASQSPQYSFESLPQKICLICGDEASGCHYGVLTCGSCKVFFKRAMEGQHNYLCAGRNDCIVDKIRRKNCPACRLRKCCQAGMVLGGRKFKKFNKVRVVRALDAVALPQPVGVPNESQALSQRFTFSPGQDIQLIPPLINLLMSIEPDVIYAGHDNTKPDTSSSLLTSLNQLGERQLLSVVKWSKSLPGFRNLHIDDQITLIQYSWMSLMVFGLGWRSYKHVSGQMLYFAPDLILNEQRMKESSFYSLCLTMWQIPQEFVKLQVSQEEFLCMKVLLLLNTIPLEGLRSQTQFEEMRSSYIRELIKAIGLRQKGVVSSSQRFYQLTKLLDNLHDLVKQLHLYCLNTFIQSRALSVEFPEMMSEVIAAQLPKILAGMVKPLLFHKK
Thyrotropin-releasing hormone receptor (Homo sapiens), sequence (P34981 whole entry, looked up): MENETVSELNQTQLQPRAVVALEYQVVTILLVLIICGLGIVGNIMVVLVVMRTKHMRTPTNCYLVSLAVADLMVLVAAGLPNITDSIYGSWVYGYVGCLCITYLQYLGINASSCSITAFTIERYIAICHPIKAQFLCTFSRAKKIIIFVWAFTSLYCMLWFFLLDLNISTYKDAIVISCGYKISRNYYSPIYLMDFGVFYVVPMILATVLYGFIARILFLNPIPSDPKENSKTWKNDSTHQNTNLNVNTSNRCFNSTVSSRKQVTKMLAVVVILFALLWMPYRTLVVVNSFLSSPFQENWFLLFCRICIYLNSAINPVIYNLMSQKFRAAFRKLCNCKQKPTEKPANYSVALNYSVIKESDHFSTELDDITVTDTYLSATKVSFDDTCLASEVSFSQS
Nuclear receptor subfamily 1 group I member 2 (Rattus norvegicus), sequence (Q9R1A7 whole entry, looked up): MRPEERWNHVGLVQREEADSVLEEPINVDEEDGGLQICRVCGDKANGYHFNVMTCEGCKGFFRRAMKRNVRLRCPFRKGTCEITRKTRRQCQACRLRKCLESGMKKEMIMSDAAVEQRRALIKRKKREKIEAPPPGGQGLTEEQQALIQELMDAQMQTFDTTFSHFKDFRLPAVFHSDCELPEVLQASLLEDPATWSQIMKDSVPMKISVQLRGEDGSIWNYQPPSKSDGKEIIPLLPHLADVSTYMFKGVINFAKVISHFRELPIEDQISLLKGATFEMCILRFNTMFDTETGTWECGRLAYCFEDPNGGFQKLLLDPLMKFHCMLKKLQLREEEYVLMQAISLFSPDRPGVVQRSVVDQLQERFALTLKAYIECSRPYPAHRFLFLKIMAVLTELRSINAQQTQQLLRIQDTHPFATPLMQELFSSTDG

`NC(=O)N/N=C/c1ccc([N+](=O)[O-])o1`: the compound was called inactive in assay [1], in assay [8] and in [9]. The Potency result in [2] was “inactive and 61.1 µM (active)”; in assay [12], “inactive and 42.4 µM (active) and 29.8 µM (active)”; in [13] it was “inactive and 58.4 µM (active)”; in assay [14], “inactive and 7.7 µM (active)”. The Potency result in assay [3], in assay [4], in [5], in assay [6], in [7] and in assay [10] was “inactive” each time. The Potency entry in assay [11] and in assay [16] was “inactive” throughout. Moreover, the max activation in [15] is -4.99% (inactive).
Take `C=CC(=O)NC(C)(C)CS(=O)(=O)O`: the compound was classed as inactive in assay [1], in assay [8] and in [18]. The Potency entry in assay [2], in [3], in assay [4], in assay [5], in [6] and in [7] was “inactive” in each case. The Potency result in assay [17], in assay [11], in assay [12], in assay [13] and in assay [14] was “inactive” throughout.
`CC(C)(C)NCC(O)c1ccc(O)c(CO)c1` (centres undefined): the outcome in [1], in assay [8], in [9] and in assay [18] was inactive. Moreover, the Potency result in assay [2], in assay [3], in [4], in [5], in [6] and in assay [7] was “inactive” throughout. The Potency entry in assay [10], in assay [19], in [11], in [12], in [13] and in assay [14] was “inactive” in each case.
For `N[C@@H](Cc1c[nH]c2ccccc12)C(=O)O`, the result in assay [1], in [8], in [9] and in assay [18] was inactive. The Potency entry in assay [2], in assay [3], in [4], in assay [5], in assay [6] and in assay [7] was “inactive” in each case. In addition, the Potency result in assay [10], in [19], in [11], in assay [12], in assay [13] and in assay [14] was “inactive” each time.
For the compound `COC(=O)C1CCC(C(=O)OC)CC1` (centres undefined), the result in assay [1], in assay [8], in assay [9] and in assay [18] was inactive. For the same compound, the Potency entry in assay [2], in assay [3], in assay [4], in assay [5], in assay [6] and in [7] was “inactive” each time. In addition, the Potency entry in [10], in assay [19], in [11], in assay [12], in assay [13] and in [14] was “inactive” each time.
Consider `C=CCOC(=O)CC(C)C`, for which the compound was called inactive in [1], in [8] and in [9]. The Potency entry in assay [2], in assay [3], in assay [4], in [5], in [6] and in assay [7] was “inactive” in each case. In addition, the Potency result in [10], in assay [11], in assay [12], in [13] and in assay [14] was “inactive” throughout.
As for `CC(=O)c1ccc(S(=O)(=O)NC(=O)NC2CCCCC2)cc1`, the compound was classed as inactive in assay [1], in assay [8] and in [9]. For the same compound, the Potency result in [2], in assay [3], in [4], in assay [5], in assay [6] and in assay [7] was “inactive” in each case. Also, the Potency entry in [10], in assay [19], in assay [11], in [12], in assay [13] and in assay [14] was “inactive” throughout.
On to `CC1=NN(c2ccccc2)C(=O)C1`, for which the outcome in assay [1], in assay [8] and in assay [9] was inactive. Further, the Potency result in assay [2], in assay [3], in assay [4], in [5], in assay [6] and in assay [7] was “inactive” in each case. Moreover, the Potency entry in [10], in assay [11], in assay [12], in assay [13], in [14] and in assay [20] was “inactive” throughout. In addition, the max activation in [15] was -4.19% (inactive). For the same compound, the Potency in [16] was 25.1 µM (active).
